Screens as filed in PubChem BioAssay.
In the library only some 11% were active in any assay of this set; here they are far more common.
NPR1 antag: blocks ANP-stimulated signaling of human Npr1 receptor | P16066 | HEK293 hNpr1 GloSensor cGMP, ANP-stimulated luminescence | Potency, µM (series often up to 46.3 µM), for the others: at the highest dose activity change, negative = inhibition, usual class: inhibitors | 76,000 tested, 1.6% active | AID 1347048; calls by dose curve; note: % is set by controls: 0 for no effect and ±100 for the full control effect; nearly all actives have a fitted effect of over 60% in size
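Compound pre-incubated 30 min at room temperature on GloSensor-loaded HEK293 cells stably carrying hNpr1 and the pGS-40F cGMP biosensor. Stimulation uses hNppA at 0.1 nM final; luminescence is taken at baseline and 20 min post-agonist.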
HEK293 tox: cytotoxic compounds in HEK 293 cells; HEK 293 viability, ATP luminescence (CellTiter-Glo), 48-72 h; Potency, µM (top dose mostly 115 µM), inactives show at the highest dose activity change, negative = cytotoxicity, most hits filed as inhibitors; 94,000 tested, 6.6% active; AID 1345083; note: % is set by controls: 0 for no effect and ±100 for the full control effect; nearly all actives have a fitted effect of over 60% in size
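Cytotoxicity was scored by loss of ATP-coupled luminescence (CellTiter-Glo) in HEK 293 cells. Compound treatment ran 48 or 72 hr at 37 degree Celsius, 5% CO2, 95% humidity.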
3T3 cytotox: NIH 3T3 cell cytotoxicity | AID 1345082 | 94,000 tested, 4.3% active | NIH 3T3 viability, CellTiter-Glo ATP luminescence, 48-72 h | Potency, µM (top dose mostly 96.7 µM), without a hit: at the top dose activity change, negative = cytotoxicity, actives largely listed as inhibitors; note: % is set by controls: 0 for no effect and ±100 for the full control effect; nearly all actives have a fitted effect of over 55% in size
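NIH 3T3 cells at 400 cells/well received 23 nL of compound by pintool and were incubated 48 or 72 h at 37 °C. Viability was read as ATP-coupled CellTiter-Glo luminescence.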
Luciferase inh: inhibitors of firefly (Photinus pyralis) luciferase | P08659 | purified P. pyralis luciferase, luminescence, biochemical | Potency, µM (doses to about 115 µM), most hits filed as inhibitors | 76,000 tested, 2.5% active | AID 1347043; note: % is set by controls: 0 for no effect and ±100 for the full control effect; nearly all actives have a fitted effect of over 65% in size
Target sequence (P08659 whole entry, looked up): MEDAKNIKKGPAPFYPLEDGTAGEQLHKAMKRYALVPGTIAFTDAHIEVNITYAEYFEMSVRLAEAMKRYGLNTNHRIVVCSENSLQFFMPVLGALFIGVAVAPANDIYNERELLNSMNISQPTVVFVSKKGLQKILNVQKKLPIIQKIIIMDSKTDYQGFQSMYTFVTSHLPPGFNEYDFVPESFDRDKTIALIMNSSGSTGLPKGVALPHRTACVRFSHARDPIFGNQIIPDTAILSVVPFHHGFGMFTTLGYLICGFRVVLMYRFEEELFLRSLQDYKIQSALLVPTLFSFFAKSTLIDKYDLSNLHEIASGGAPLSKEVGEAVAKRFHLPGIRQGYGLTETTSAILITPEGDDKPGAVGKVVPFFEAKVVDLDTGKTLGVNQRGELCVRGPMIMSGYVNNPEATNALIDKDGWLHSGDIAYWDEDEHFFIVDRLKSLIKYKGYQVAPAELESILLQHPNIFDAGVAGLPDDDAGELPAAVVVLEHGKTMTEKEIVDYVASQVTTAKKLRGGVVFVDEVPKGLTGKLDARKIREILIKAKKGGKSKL
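Luminescence read by CCD imaging after purified firefly luciferase (10nM final) was added to substrate buffer holding 10uM D-luciferin and 10uM ATP, pH 7.5, pre-dosed with compound.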
NPR1 antag cnf: hNpr1 antagonism, confirmation assay; Potency, µM (highest dose often 57.6 µM), for inactives: at the highest dose activity change, negative = inhibition, usual class: inhibitors; shares compounds with NPR1 antag; 1,400 tested, 76% active; HEK293 hNpr1 cGMP GloSensor luminescence, ANP-stimulated; calls by dose curve; note: nearly all actives have a fitted effect of over 70% in size
Npr2 selectivity: hNpr2 antagonism, selectivity versus Npr1; shares compounds with NPR1 antag; HEK293 hNpr2 GloSensor cGMP luminescence, CNP-stimulated; Potency, µM (doses to about 57.6 µM), inactives show top-dose activity change, negative = inhibition, most hits filed as inhibitors; 1,400 tested, 67% active; AID 1347046; calls by dose curve; note: nearly all actives have a fitted effect of over 70% in size
FLuc counter: counter-screen for Npr1 antagonists: firefly luciferase inhibitors | shares compounds with NPR1 antag | purified FLuc enzyme, luminescence, Km substrate | Potency, µM (highest dose often 57.6 µM), for the others: at the highest dose activity change, negative = inhibition, actives largely listed as inhibitors | 1,400 tested, 0.7% active | AID 1347047; note: 0% is about no effect
GloSensor ctrl: control cell line activity, Npr1 antagonist counter-screen. shares compounds with NPR1 antag. HEK293 GloSensor cGMP, SNP-stimulated, luminescence. Potency, µM (series often up to 57.6 µM), inactives show top-dose activity change, negative = inhibition, hits mostly inhibitors. 1,400 tested, 69% active. AID 1347051; calls by dose curve; note: % is set by controls: 0 for no effect and ±100 for the full control effect; nearly all actives have a fitted effect of over 70% in size
An asterisk follows results filed as active; i = inactive; ? = inconclusive; · = no result shown; [ ] = another dose, or the depositor's remark. Unless noted, calls come from the whole dose curve; as a rule, active = well fitted curve in the direction sought with a large enough effect; inconclusive = small, poorly fitted or top-dose-only effect, or another doubt; inactive = no such curve, though single readings can be large; an effect the other way counts as inactive or inconclusive. Potency is the fitted concentration of half-maximal effect.

SMILES	NPR1 antag	HEK293 tox	3T3 cytotox	Luciferase inh	NPR1 antag cnf	Npr2 selectivity	FLuc counter	GloSensor ctrl
CCC(=O)N1CCc2c(C(=O)NCc3cc(OC)ccc3OC)cccc21	-2.9%	?	-17.9%	i	·	·	·	·
COCCNC(=O)[C@H]1C[C@H](Oc2ccccc2)CN1C(=O)NCc1ccc(C)cc1	0.5%	i	-4.8%	i	·	·	·	·
CCOc1ccccc1C(=O)N1CCC(Cc2nc(-c3ccc(OC)cc3)no2)CC1	11.2µM*	?	?	i	24.3µM*	21.7µM*	0.9%	24.3µM*
Cc1nc2ccccn2c1C(=O)NC(C)c1cnn(-c2ccccn2)c1C (centres undefined)	4.47µM*	?	?	i	6.11µM*	9.68µM*	6.5%	4.85µM*
COc1cccc(C(=O)N2CCC(c3n[nH]c(=O)n3Cc3ccc(F)cc3)CC2)c1	1.9%	-6.8%	?	i	·	·	·	·
O[C@@H]1CC(CNCc2cccc(Cl)c2)(COc2ccccc2)C[C@@H]1O (some centres undefined)	-28.0%[70.6 µM]	100µM*	?	i	?	31.4µM*	-7.1%[86.2 µM]	-26.5%[86.2 µM]
Cc1cccc2c1nc1n2[C@@H](CNS(=O)(=O)Cc2ccccc2)COC1	35.5µM*	?	?	i	28µM*	28µM*	-0.4%[86.2 µM]	28µM*
O=C(Nc1cccc(F)c1)c1cnc(-c2ccc(F)cc2)nc1-c1ccncc1	?	44.7µM*	?	i	?	?	14.8%	?
c1ccc(Nc2cc3c(cn2)CN(Cc2c[nH]c4ccccc24)CCN3)cc1	?	?	25.1µM*	i	11.1µM*	6.27µM*	-24.7%[86.2 µM]	?
COCCNC(=O)C1CCCN1C(=O)c1cccc(-c2cccc(OC)c2)c1 (centres undefined)	·	?	-22.1%	·	·	·	·	·
Cn1c(CNC(=O)c2ccc3nccn3c2)nc2cc(C(F)(F)F)ccc21	11.2µM*	?	?	i	21.7µM*	19.3µM*	-9.6%	27.3µM*
O=C(Nc1ccc(Cl)cc1)c1nc2c(o1)CCN(Cc1cc(F)ccc1F)CC2	12.6µM*	?	?	i	15.7µM*	12.5µM*	-0.2%[86.2 µM]	9.94µM*
O=C(NCc1cccc(F)c1)C1CCCN(c2nc3ncccc3o2)C1 (centres undefined)	0.0%[70.6 µM]	-3.0%[172 µM]	?	i	·	·	·	·
COc1cccc(C(=O)N2CCCN(c3cc(-c4ccc(Cl)cc4)[nH]n3)CC2)c1OC	11.2µM*	?	?	i	19.3µM*	17.2µM*	4.8%	15.3µM*
CN(Cc1cccc(C(F)(F)F)c1)Cc1ccnn1C	·	-3.5%[230 µM]	-11.2%[174 µM]	·	·	·	·	·
Cn1nc(C(=O)Nc2cccc(-c3nnc4n3CCCC4)c2)c2ccccc21	-9.9%	?	?	?	·	·	·	·
c1ccc(CNC[C@H]2COCc3nc4ccccc4n32)cc1	22.4µM*	?	?	i	35.3µM*	31.4µM*	-0.9%[86.2 µM]	28µM*
Cc1ccc(NC(=O)c2cc3n(n2)CC(c2ccc4c(c2)OCO4)OC3)cc1Cl (centres undefined)	?	?	?	i	?	?	-3.7%	-27.8%
COc1cccc(C(=O)NC2CCN(C(=O)c3ccc(-c4cncnc4)cc3)CC2)c1	·	-5.3%	-20.7%	·	·	·	·	·
COc1ccccc1OCCNC(=O)C1CCN(c2cc(C(F)(F)F)nc(C)n2)CC1	?	?	?	i	-21.5%	-7.0%	-3.0%	0.0%
COc1ccc(CN2C(=O)[C@@H]3C[C@@H](CN3C(=O)c3cnccn3)Oc3ccccc32)cc1	-0.5%[70.6 µM]	2.7%[172 µM]	?	i	·	·	·	·
O=C(c1cc(F)ccc1Cl)N1CCC(Cc2nc(-c3ccc(F)cc3)no2)CC1	7.08µM*	?	?	i	9.68µM*	10.9µM*	0.1%	8.62µM*
COc1cccc(CN2C[C@@H]3C[C@H]2C(=O)N(Cc2ccccc2)c2ccccc2O3)n1	-18.9%[70.6 µM]	?	?	i	·	·	·	·
COc1cccc(-c2ccc(CN3CCCC3C(=O)N3CCC(C#N)CC3)cc2)c1 (centres undefined)	·	-21.5%	?	·	·	·	·	·
Cc1ccc(NC(=O)CCC2CCN(S(=O)(=O)c3ccccc3C)CC2)cc1F	?	-51.9%	?	i	?	?	3.5%	?
SMILES	NPR1 antag	HEK293 tox	3T3 cytotox	Luciferase inh	NPR1 antag cnf	Npr2 selectivity	FLuc counter	GloSensor ctrl
COC(=O)c1ccc2nc(CO[C@H]3CN(Cc4ccc(Cl)cc4)C[C@H]3F)[nH]c2c1	31.6µM*	?	89.1µM*	i	39.6µM*	35.3µM*	-10.9%[86.2 µM]	35.3µM*
O=C(c1cc(F)cc(F)c1)N1CCC(Cc2nc(-c3ccccc3)no2)CC1	7.08µM*	?	?	i	6.11µM*	6.11µM*	-1.7%	5.44µM*
COc1ccc(CC(=O)N2CCC(Cc3nc(-c4ccccc4)no3)CC2)cc1	7.08µM*	14.1µM*	11.2µM*	i	9.68µM*	12.2µM*	-0.3%	10.9µM*
CN1C[C@@H](NC(=O)Nc2ccc(Cl)cc2)C[C@H]1c1nc(-c2ccc(F)cc2)no1	31.6µM*	31.6µM*	?	i	12.5µM*	19.8µM*	1.4%[86.2 µM]	12.5µM*
Cc1cc(F)ccc1-c1[nH]nc2ncc(-c3ccccc3)nc12	-14.5%[70.6 µM]	?	?	i	·	·	·	·
Cc1nnc(-c2cc(-c3cccc(F)c3)ccn2)n1C1CCCCC1	-7.5%[70.6 µM]	?	?	i	·	·	·	·
O=C(Nc1ccc(Cl)cc1)c1nc2c(o1)CCN(CC1CCCC1)CC2	28.2µM*	?	?	i	35.3µM*	31.4µM*	-14.0%[86.2 µM]	25µM*
COc1ccc(C(=O)Nc2ccc(-c3noc([C@@H]4CCCN4Cc4ccccc4C)n3)cn2)cc1	10µM*	?	-49.7%	i	7.69µM*	12.2µM*	-16.0%	9.68µM*
O=C(NCc1ccccc1)C1CCCN1Cc1ccc(-c2cncnc2)cc1 (centres undefined)	·	?	-20.6%	·	·	·	·	·
CCc1ccc(CNC(=O)c2cc3n(n2)CC(c2ccc4c(c2)OCO4)OC3)cc1 (centres undefined)	-28.1%	?	?	i	?	-20.2%	-7.1%	?
